The results in this text go back to PMC3218832.

Targets include RELARELA (p65 homodimer) (Homo sapiens, UniProt Q04206 1-307); p50p50 homodimer (Homo sapiens, UniProt P19838 7-356); RELB subunit;p50 subunit (Homo sapiens;Homo sapiens, UniProt Q01201;P19838 120-401;7-356).
What all share (assay): protein binding microarray; high values mean tight binding
Conditions in all cases: dsDNA, one strand shown

Another assay concerns the target T1, p52p52 homodimer (Homo sapiens, UniProt Q00653 4-332).
T1 sequence: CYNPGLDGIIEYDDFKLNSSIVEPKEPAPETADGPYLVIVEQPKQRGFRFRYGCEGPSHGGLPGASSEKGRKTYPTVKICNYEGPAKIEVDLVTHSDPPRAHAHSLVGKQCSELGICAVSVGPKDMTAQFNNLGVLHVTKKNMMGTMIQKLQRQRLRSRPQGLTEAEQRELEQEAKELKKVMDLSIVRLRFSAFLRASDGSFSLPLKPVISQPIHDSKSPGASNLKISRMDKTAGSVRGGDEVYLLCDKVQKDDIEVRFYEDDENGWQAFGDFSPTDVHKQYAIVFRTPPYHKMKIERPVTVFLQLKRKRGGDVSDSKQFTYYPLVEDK

For assay [1], the target named is RELA (p65) subunit of heterodimer;p50 subunit (Homo sapiens;Homo sapiens, UniProt Q04206;P19838 1-307;7-356).
Assay [2] deals with RELA (p65) subunit of heterodimer;p52 subunit (Homo sapiens;Homo sapiens, UniProt Q04206;Q00653 1-307;4-332).
The target in a further assay is T2, RELB subunit;p52 subunit (Homo sapiens;Homo sapiens, UniProt Q01201;Q00653 120-401;4-332).
T2 sequence 1: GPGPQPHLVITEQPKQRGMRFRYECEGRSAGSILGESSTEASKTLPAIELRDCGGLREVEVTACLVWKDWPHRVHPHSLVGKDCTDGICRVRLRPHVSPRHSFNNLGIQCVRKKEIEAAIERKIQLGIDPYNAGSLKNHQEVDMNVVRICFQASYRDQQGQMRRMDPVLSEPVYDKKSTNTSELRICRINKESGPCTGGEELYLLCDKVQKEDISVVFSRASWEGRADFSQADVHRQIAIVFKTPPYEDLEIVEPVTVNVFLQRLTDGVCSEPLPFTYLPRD
T2 sequence 2: T1 sequence

The target of assay [3] is C-Rel subunit;p50 subunit (Homo sapiens;Homo sapiens, UniProt Q04864;P19838 1-285;7-356).
For assay [4], the target named is T3, C-Rel subunit;p52 subunit (Homo sapiens;Homo sapiens, UniProt Q04864;Q00653 1-285;4-332).
T3 sequence 1: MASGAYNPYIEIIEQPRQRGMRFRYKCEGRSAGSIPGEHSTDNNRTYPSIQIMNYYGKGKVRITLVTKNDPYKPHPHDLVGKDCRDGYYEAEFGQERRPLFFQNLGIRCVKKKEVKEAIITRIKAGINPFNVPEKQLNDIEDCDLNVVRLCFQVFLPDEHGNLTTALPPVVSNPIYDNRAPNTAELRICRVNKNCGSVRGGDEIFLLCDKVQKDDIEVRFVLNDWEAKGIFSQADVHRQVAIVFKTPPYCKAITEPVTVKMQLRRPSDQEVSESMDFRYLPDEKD
T3 sequence 2: T1 sequence

Chain of RELA (p65) subunit of heterodimer;p50 subunit (Q04206 1-307, chain 1 of 2): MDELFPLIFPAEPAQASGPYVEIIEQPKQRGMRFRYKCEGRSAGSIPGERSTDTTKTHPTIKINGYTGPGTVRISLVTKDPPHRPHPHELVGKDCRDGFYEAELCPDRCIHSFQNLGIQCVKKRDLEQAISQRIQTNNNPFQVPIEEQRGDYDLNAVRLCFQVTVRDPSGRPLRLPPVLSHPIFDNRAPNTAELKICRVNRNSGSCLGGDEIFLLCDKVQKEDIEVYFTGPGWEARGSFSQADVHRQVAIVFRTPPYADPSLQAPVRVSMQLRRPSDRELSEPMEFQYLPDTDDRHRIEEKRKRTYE
Chain of RELA (p65) subunit of heterodimer;p50 subunit (P19838 7-356, chain 2 of 2): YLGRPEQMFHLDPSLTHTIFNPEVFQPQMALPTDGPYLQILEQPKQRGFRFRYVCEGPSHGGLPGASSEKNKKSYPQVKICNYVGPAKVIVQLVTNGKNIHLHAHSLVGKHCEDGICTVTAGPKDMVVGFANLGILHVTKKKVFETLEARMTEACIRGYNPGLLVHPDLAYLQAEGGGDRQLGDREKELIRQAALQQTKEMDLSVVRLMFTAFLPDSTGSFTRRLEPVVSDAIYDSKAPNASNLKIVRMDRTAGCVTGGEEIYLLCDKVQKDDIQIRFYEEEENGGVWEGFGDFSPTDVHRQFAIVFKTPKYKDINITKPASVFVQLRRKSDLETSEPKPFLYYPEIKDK
Chain of RELARELA (p65 homodimer) (Q04206 1-307): as the sequence (Q04206 1-307, chain 1 of 2) above
Chain of p50p50 homodimer (P19838 7-356): as the sequence (P19838 7-356, chain 2 of 2) above

Consider AAAGACGCCCC, for which the binding signal in the assay with RELARELA (p65 homodimer) is -0.195 z-score; with p50p50 homodimer it was 0.408 z-score; with p52p52 homodimer, 0.153 z-score; in assay [1] it was 0.135 z-score; in assay [2] it was 0.105 z-score; with RELB subunit;p50 subunit it was 0.331 z-score. Also, the binding signal with RELB subunit;p52 subunit is 0.432 z-score; in [3] it was 0.326 z-score; in assay [4] it was -0.126 z-score.

Regarding CAAATGCCCCT, the binding signal worked out at 0.347 z-score with RELARELA (p65 homodimer); 1.15 z-score with p50p50 homodimer; 1.14 z-score with p52p52 homodimer; 1.2 z-score in assay [1]; 1.19 z-score in assay [2]; 1.21 z-score with RELB subunit;p50 subunit. The binding signal with RELB subunit;p52 subunit came out at 1.47 z-score; in assay [3], 0.882 z-score; in assay [4] it was 1.38 z-score.

Turning to CAATATACCCC, the binding signal was -0.012 z-score in the assay with RELARELA (p65 homodimer); 0.317 z-score in the assay with p50p50 homodimer; 0.195 z-score with p52p52 homodimer; 0.199 z-score in assay [1]; 0.442 z-score in [2]; 0.428 z-score with RELB subunit;p50 subunit. Besides, the results for the binding signal (with RELB subunit;p52 subunit; in assay [3]; in assay [4]) were 0.992 z-score, 0.384 z-score and 0.51 z-score, respectively.

Consider CAAGTATTCCT, for which the binding signal with RELARELA (p65 homodimer) was -0.0829 z-score; with p50p50 homodimer, -1.19 z-score; in the assay with p52p52 homodimer it was -0.607 z-score; in [1] it was -0.839 z-score; in assay [2], -0.737 z-score; with RELB subunit;p50 subunit, -0.975 z-score. The binding signal with RELB subunit;p52 subunit was -0.645 z-score; in [3], -0.507 z-score; in assay [4], -0.822 z-score.

For AGAATTGCCCT, the binding signal in the assay with RELARELA (p65 homodimer) is 0.531 z-score; with p50p50 homodimer, -0.747 z-score; with p52p52 homodimer it was -0.409 z-score; in [1], 0.222 z-score; in [2], -0.0792 z-score; in the assay with RELB subunit;p50 subunit, -0.516 z-score. Further, the binding signal in the assay with RELB subunit;p52 subunit was -0.558 z-score; in [3], -0.0961 z-score; in assay [4], 0.0532 z-score.

Take GGGTTGACCCT: the binding signal in the assay with RELARELA (p65 homodimer) was -0.0795 z-score; with p50p50 homodimer, -0.785 z-score; with p52p52 homodimer, -0.387 z-score; in assay [1] it was -0.407 z-score; in assay [2], -0.336 z-score; with RELB subunit;p50 subunit, -0.554 z-score. Moreover, the binding signal in the assay with RELB subunit;p52 subunit is -0.73 z-score; in assay [3] it was -0.769 z-score; in assay [4] it was -0.115 z-score.

For GAATAGACCCT, the binding signal was -0.683 z-score with RELARELA (p65 homodimer); -0.579 z-score with p50p50 homodimer; -0.346 z-score with p52p52 homodimer; -0.545 z-score in assay [1]; -0.606 z-score in assay [2]; -0.679 z-score with RELB subunit;p50 subunit. Besides, the results for the binding signal (with RELB subunit;p52 subunit; in assay [3]; in [4]) were -0.749 z-score, -1.19 z-score and -0.574 z-score, respectively.

Take GAAGTCTTCCC: the binding signal is 0.246 z-score with RELARELA (p65 homodimer); -0.511 z-score in the assay with p50p50 homodimer; -0.37 z-score with p52p52 homodimer; -0.272 z-score in assay [1]; -0.339 z-score in [2]; -0.349 z-score with RELB subunit;p50 subunit. Also, the values for the binding signal (with RELB subunit;p52 subunit; in [3]; in assay [4]) were -0.537 z-score, 0.175 z-score and -0.174 z-score, respectively.

As to GAAATGCTCCC, the binding signal is -0.193 z-score with RELARELA (p65 homodimer); -0.556 z-score in the assay with p50p50 homodimer; -0.401 z-score with p52p52 homodimer; -0.482 z-score in assay [1]; -0.537 z-score in assay [2]; -0.542 z-score with RELB subunit;p50 subunit. The binding signal with RELB subunit;p52 subunit is -0.819 z-score; in assay [3], -0.726 z-score; in [4], -0.598 z-score.

As for CGATATATCCC, the binding signal was 0.113 z-score with RELARELA (p65 homodimer); -0.443 z-score with p50p50 homodimer; -0.0767 z-score with p52p52 homodimer; -0.33 z-score in assay [1]; -0.28 z-score in assay [2]; -0.357 z-score in the assay with RELB subunit;p50 subunit. Besides, the binding signal was -0.154 z-score with RELB subunit;p52 subunit, -0.427 z-score in assay [3] and -0.465 z-score in assay [4].

On to CAATGTTCCCT, for which the binding signal with RELARELA (p65 homodimer) is 0.185 z-score; with p50p50 homodimer it was 0.396 z-score; in the assay with p52p52 homodimer it was 0.137 z-score; in assay [1], -0.019 z-score; in [2] it was -0.0733 z-score; in the assay with RELB subunit;p50 subunit, 0.0726 z-score. For the same sequence, the binding signal is 0.0791 z-score in the assay with RELB subunit;p52 subunit, 0.0457 z-score in [3] and -0.175 z-score in [4].

For AGGTGATTCCC, the binding signal with RELARELA (p65 homodimer) worked out at 1.45 z-score; with p50p50 homodimer, 0.701 z-score; with p52p52 homodimer, 3.04 z-score; in assay [1] it was 1.59 z-score; in [2], 2.15 z-score; with RELB subunit;p50 subunit, 1.33 z-score. Moreover, the values for the binding signal (in the assay with RELB subunit;p52 subunit; in assay [3]; in assay [4]) were 2.11 z-score, 1.81 z-score and 2.88 z-score, respectively.

As for GGGAAGACCCT, the binding signal with RELARELA (p65 homodimer) came to 0.871 z-score; with p50p50 homodimer it was 0.365 z-score; with p52p52 homodimer, 1.66 z-score; in [1], 1 z-score; in assay [2], 1.17 z-score; in the assay with RELB subunit;p50 subunit, 0.374 z-score. Further, the binding signal in the assay with RELB subunit;p52 subunit is 1.01 z-score; in [3], 0.481 z-score; in assay [4] it was 1.03 z-score.

On to GAAAGAATCCT, for which the binding signal in the assay with RELARELA (p65 homodimer) is -0.654 z-score; with p50p50 homodimer, -1.19 z-score; with p52p52 homodimer it was -0.601 z-score; in assay [1], -1.12 z-score; in assay [2], -0.922 z-score; with RELB subunit;p50 subunit it was -0.95 z-score. Further, the binding signal was -0.787 z-score in the assay with RELB subunit;p52 subunit, -1.22 z-score in assay [3] and -0.804 z-score in [4].

For CAGAGCATCCC, the binding signal is -0.631 z-score with RELARELA (p65 homodimer); -1.46 z-score with p50p50 homodimer; -0.586 z-score in the assay with p52p52 homodimer; -0.856 z-score in assay [1]; -1.02 z-score in assay [2]; -1.02 z-score in the assay with RELB subunit;p50 subunit. Further, the binding signal is -0.893 z-score with RELB subunit;p52 subunit, -1.22 z-score in assay [3] and -1 z-score in assay [4].
